Test results: the supplement of paper PMC10849652
Of roughly 8,800 targets only a part is listed; those with a hit were picked by preference. About 0.5% of all pairs of compound and target were hits.

compound: C=CC(=O)N1CCC[C@@H](n2nc(-c3ccc(Oc4ccccc4)cc3)c3c(N)ncnc32)C1 [ibrutinib]; experiment: log2 fold change, soluble protein after heating vs DMSO (PISA); higher = thermal stabilisation; K562 lysate, 10 uM; active = over 0.2 and 3.5 SD of the protein, either way, in both replicates (recomputed)
Method in brief: (§1)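 Soluble protein was defined as the supernatant remaining after 21,000xg for 90 min, following pooling of heated aliquots and adjustment to 0.5% NP-40 at 4°C. Before that, crude K562 extract at 1 mg/mL protein in PBS pH 7.4 with 1 mM MgCl2 was treated with 10 μM compound for 30 min and heated for 3 min across 48°C-58°C. Quantification used TMTpro 16plex LC-MS/MS with channel sums equalised, and values are log-two fold changes in thermal stability relative to solvent controls from duplicates.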

Sequence of UniProt Q08AM6 (Q08AM6 whole entry, looked up): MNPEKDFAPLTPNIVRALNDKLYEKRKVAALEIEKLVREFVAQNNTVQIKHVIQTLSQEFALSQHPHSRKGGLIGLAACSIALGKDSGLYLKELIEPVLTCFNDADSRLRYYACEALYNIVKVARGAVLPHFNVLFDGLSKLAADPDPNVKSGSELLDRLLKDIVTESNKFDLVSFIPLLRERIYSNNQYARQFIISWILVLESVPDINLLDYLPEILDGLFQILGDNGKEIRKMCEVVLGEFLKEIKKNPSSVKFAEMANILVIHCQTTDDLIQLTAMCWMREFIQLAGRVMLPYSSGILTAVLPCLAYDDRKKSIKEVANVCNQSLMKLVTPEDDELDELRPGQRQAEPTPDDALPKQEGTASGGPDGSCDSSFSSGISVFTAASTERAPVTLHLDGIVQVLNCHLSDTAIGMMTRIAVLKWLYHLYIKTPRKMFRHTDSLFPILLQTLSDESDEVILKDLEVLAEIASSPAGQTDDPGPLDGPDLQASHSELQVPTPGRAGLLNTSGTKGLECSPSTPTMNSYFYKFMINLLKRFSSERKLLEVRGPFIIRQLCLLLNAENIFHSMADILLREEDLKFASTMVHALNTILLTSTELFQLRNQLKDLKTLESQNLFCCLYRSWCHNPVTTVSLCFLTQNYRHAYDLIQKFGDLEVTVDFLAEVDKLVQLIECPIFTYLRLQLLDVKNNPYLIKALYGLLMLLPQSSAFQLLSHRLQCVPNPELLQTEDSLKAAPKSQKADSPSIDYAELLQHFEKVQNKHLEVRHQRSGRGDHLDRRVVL
Sequence of UniProt Q9Y4P8 (Q9Y4P8 whole entry, looked up): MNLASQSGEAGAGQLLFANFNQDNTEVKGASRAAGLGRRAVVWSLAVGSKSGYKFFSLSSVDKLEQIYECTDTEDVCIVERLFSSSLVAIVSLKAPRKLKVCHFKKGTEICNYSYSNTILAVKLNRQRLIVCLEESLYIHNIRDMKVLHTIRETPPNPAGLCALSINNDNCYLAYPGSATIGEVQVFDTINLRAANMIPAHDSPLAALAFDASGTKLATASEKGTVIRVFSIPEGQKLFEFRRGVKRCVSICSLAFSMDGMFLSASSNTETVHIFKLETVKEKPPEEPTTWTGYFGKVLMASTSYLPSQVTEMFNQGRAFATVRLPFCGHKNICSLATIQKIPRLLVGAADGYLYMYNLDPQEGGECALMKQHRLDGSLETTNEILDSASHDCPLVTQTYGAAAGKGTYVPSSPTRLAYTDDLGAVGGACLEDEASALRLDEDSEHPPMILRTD
Sequence of UniProt Q9Y5J1 (Q9Y5J1 whole entry, looked up): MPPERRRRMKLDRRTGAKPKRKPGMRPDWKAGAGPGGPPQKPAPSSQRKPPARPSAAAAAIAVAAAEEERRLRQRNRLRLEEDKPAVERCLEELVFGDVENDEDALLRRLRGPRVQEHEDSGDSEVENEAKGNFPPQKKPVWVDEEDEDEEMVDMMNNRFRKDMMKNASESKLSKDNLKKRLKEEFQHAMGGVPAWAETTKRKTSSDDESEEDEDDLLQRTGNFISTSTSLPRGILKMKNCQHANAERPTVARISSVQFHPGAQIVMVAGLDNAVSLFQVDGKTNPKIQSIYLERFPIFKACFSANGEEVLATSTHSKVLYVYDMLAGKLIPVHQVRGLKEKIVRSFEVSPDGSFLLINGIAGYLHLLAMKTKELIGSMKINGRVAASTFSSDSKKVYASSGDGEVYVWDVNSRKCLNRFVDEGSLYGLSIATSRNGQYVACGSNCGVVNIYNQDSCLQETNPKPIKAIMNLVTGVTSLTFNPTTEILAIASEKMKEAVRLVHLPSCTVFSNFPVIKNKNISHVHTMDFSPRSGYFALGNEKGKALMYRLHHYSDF
Sequence of UniProt P15498 (P15498 whole entry, looked up): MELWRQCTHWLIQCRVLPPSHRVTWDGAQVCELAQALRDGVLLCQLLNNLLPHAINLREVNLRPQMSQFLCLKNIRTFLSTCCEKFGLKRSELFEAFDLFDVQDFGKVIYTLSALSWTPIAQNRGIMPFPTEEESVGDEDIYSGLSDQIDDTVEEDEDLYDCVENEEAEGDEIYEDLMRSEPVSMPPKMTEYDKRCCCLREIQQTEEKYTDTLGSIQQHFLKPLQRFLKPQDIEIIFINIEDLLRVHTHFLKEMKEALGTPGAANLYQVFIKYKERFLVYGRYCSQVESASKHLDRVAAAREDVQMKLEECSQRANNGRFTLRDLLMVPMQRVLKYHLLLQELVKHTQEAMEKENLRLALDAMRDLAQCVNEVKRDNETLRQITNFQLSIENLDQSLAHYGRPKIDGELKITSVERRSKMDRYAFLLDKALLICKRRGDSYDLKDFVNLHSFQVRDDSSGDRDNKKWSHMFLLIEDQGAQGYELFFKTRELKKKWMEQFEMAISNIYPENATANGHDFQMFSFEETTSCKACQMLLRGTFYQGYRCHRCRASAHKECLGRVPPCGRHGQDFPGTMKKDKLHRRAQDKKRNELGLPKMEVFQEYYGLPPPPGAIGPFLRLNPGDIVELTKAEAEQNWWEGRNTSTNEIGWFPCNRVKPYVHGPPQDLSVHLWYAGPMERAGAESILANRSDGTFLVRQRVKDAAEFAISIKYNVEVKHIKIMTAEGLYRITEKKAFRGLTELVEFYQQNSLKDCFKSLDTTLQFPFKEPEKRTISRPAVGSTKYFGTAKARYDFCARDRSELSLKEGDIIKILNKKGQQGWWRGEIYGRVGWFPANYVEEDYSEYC
Sequence of UniProt Q9H270 (Q9H270 whole entry, looked up): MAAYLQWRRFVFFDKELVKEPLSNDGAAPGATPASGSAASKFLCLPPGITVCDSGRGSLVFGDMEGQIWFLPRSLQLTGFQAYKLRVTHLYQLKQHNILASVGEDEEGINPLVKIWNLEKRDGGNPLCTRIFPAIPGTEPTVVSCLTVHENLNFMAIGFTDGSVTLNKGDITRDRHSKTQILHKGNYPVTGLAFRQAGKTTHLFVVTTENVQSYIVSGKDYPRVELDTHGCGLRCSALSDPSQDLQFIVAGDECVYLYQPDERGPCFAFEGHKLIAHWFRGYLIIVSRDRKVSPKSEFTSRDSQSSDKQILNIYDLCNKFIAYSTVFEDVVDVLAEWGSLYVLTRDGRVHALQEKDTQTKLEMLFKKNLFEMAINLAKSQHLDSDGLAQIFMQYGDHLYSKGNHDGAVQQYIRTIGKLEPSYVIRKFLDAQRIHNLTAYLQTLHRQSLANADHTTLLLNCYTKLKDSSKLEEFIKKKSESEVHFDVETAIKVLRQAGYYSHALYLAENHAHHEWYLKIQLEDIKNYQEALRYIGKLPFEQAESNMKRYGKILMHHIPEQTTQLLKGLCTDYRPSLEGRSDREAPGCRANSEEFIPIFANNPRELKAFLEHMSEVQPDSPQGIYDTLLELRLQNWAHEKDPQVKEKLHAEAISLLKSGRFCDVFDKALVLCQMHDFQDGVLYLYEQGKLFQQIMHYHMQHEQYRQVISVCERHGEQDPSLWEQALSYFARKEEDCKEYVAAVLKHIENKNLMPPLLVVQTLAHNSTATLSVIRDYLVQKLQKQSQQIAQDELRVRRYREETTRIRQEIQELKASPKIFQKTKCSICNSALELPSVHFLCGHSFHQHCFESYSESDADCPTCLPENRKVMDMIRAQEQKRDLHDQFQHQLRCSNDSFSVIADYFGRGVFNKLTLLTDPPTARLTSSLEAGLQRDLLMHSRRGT
Sequence of UniProt Q9UKY1 (Q9UKY1 whole entry, looked up): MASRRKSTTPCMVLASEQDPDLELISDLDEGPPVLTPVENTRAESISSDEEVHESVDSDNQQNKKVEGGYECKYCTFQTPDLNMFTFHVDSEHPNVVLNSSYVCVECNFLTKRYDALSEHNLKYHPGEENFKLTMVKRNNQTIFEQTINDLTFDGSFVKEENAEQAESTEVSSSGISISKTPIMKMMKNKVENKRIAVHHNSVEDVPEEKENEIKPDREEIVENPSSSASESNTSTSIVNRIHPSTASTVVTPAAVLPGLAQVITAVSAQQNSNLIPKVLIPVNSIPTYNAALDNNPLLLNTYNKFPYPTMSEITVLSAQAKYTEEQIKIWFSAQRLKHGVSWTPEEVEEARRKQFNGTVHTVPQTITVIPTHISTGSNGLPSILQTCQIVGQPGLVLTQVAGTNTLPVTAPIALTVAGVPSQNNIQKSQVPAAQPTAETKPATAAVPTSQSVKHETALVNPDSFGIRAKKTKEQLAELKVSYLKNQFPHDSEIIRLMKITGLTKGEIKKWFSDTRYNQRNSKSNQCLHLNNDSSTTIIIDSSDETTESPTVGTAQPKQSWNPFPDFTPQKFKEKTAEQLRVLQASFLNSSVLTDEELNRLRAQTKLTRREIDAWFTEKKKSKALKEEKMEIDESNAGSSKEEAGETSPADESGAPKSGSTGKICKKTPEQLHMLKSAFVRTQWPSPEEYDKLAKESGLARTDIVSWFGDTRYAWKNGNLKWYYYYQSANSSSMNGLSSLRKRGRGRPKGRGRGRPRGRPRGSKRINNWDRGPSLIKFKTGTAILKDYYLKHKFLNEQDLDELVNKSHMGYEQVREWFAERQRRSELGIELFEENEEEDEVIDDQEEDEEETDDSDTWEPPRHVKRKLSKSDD
Sequence of UniProt P50552 (P50552 whole entry, looked up): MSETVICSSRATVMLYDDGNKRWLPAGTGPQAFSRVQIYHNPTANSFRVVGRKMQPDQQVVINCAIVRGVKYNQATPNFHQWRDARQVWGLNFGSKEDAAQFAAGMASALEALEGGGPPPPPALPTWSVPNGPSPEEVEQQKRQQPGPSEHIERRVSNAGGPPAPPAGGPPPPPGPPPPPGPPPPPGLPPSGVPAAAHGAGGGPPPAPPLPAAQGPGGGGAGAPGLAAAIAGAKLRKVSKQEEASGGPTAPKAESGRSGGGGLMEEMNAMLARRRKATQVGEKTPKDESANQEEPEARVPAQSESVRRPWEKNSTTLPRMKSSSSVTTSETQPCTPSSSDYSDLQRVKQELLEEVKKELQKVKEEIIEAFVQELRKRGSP
Sequence of UniProt Q9BRT2 (Q9BRT2 whole entry, looked up): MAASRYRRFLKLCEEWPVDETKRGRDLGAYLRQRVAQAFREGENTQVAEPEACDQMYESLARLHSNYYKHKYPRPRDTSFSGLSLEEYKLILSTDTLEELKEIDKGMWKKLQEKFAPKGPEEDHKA

**Q.** How did the log2 fold change turn out when ZBTB33 (UniProt Q86T24) was run?
**A.** Its log2 fold change is 0.258 (inactive).

**Q.** Which log2 fold change does the source give for VPS11 (UniProt Q9H270) here?
**A.** Its log2 fold change is -0.002 (inactive).

**Q.** How did the log2 fold change turn out when WIPI2 isoform 6 (UniProt Q9Y4P8) was run?
**A.** Its log2 fold change is -0.021 (inactive).

**Q.** Which log2 fold change does the source give for VAC14 (UniProt Q08AM6) here?
**A.** Its log2 fold change is -0.029 (inactive).

**Q.** Which log2 fold change does the source give for VAV1 (UniProt P15498) here?
**A.** The log2 fold change was -0.057 (inactive).

**Q.** Which log2 fold change does the source give for UTP18 (UniProt Q9Y5J1) here?
**A.** The log2 fold change was 0.125 (inactive).

**Q.** Which log2 fold change does the source give for ZHX1 (UniProt Q9UKY1) here?
**A.** The log2 fold change was -0.026 (inactive).

compound: CC(=O)c1cnc2ccc(-c3cc(Cl)c(O)c(Cl)c3)nc2c1N[C@H]1CC[C@H](CN(C)C)CC1; experiment: as above
Method in brief: as §1

**Q.** With UQCC2 (UniProt Q9BRT2) as the target, how does the log2 fold change read?
**A.** Its log2 fold change is 0 (inactive).

**Q.** How did the log2 fold change turn out when ZZEF1 (UniProt O43149) was run?
**A.** The log2 fold change was -0.009 (inactive).

**Q.** For YME1L1 (UniProt Q96TA2), which log2 fold change is on record?
**A.** The log2 fold change was -0.008 (inactive).

**Q.** For WIPI2 (UniProt Q9Y4P8), which log2 fold change is on record?
**A.** Its log2 fold change is 0.019 (inactive).

**Q.** How did the log2 fold change turn out when VPS37B (UniProt Q9H9H4) was run?
**A.** The log2 fold change was 0.014 (inactive).

**Q.** How did the log2 fold change turn out when WDR41 (UniProt Q9HAD4) was run?
**A.** Its log2 fold change is -0.004 (inactive).

**Q.** With WRN (UniProt Q14191) as the target, how does the log2 fold change read?
**A.** Its log2 fold change is -0.008 (inactive).

**Q.** UNC45A (UniProt Q9H3U1) was tested. Which log2 fold change did it give?
**A.** Its log2 fold change is -0.008 (inactive).

**Q.** With USP10 isoform 2 (UniProt Q14694) as the target, how does the log2 fold change read?
**A.** The log2 fold change was 0.001 (inactive).

**Q.** For ZNF346 (UniProt Q9UL40), which log2 fold change is on record?
**A.** Its log2 fold change is 0.008 (inactive).

**Q.** Which log2 fold change does the source give for USP8 (UniProt P40818) here?
**A.** Its log2 fold change is -0.009 (inactive).

**Q.** Which log2 fold change does the source give for UTP3 (UniProt Q9NQZ2) here?
**A.** Its log2 fold change is 0.001 (inactive).

**Q.** Which log2 fold change does the source give for USP48 (UniProt Q86UV5) here?
**A.** The log2 fold change was -0.224 (inactive).

**Q.** For YEATS4 (UniProt O95619), which log2 fold change is on record?
**A.** The log2 fold change was 0.016 (inactive).

**Q.** VASP (UniProt P50552) was tested. Which log2 fold change did it give?
**A.** The log2 fold change was 0.002 (inactive).

**Q.** For VPS16 (UniProt Q9H269), which log2 fold change is on record?
**A.** The log2 fold change was 0.017 (inactive).

**Q.** With WRNIP1 (UniProt Q96S55) as the target, how does the log2 fold change read?
**A.** The log2 fold change was 0.026 (inactive).

**Q.** How did the log2 fold change turn out when ZMYM1 (UniProt Q5SVZ6) was run?
**A.** Its log2 fold change is 0.012 (inactive).

**Q.** WRB (UniProt O00258) was tested. Which log2 fold change did it give?
**A.** The log2 fold change was -0.043 (inactive).

**Q.** With ZMYM2 (UniProt Q9UBW7) as the target, how does the log2 fold change read?
**A.** The log2 fold change was -0.059 (inactive).

**Q.** ZMAT2 (UniProt Q96NC0) was tested. Which log2 fold change did it give?
**A.** Its log2 fold change is -0.016 (inactive).

**Q.** How did the log2 fold change turn out when XPO5 (UniProt Q9HAV4) was run?
**A.** Its log2 fold change is 0.003 (inactive).

**Q.** Which log2 fold change does the source give for YTHDC2 (UniProt Q9H6S0) here?
**A.** The log2 fold change was 0.009 (inactive).

**Q.** With YRDC (UniProt Q86U90) as the target, how does the log2 fold change read?
**A.** The log2 fold change was -0.002 (inactive).

**Q.** ZBTB33 (UniProt Q86T24) was tested. Which log2 fold change did it give?
**A.** The log2 fold change was 0.183 (inactive).

**Q.** VPS11 (UniProt Q9H270) was tested. Which log2 fold change did it give?
**A.** The log2 fold change was 0.025 (inactive).

**Q.** With VAC14 (UniProt Q08AM6) as the target, how does the log2 fold change read?
**A.** Its log2 fold change is -0.025 (inactive).

**Q.** How did the log2 fold change turn out when VAV1 (UniProt P15498) was run?
**A.** Its log2 fold change is 0.054 (inactive).

**Q.** How did the log2 fold change turn out when UTP18 (UniProt Q9Y5J1) was run?
**A.** Its log2 fold change is -0.031 (inactive).

**Q.** For ZHX1 (UniProt Q9UKY1), which log2 fold change is on record?
**A.** The log2 fold change was 0.015 (inactive).
